The values that follow come from PubChem BioAssay (Tox21).

The structures appear in SMILES notation. Inconclusive results are not listed. A number with no mark means an inactive call. The source made the active and inactive calls. Unless noted, the call rests on the fitted dose curve; in most records, active means well fitted curve in the direction sought with a large enough effect in the repeat runs; inconclusive means weak or mixed curves; inactive means no such curve, though single readings can be large; an effect the other way counts as inactive or inconclusive.

Test [1] is described as follows: qHTS assay to identify small molecule agonists of the vitamin D receptor (VDR) signaling pathway - cell viability counter screen (AID 743224). Further: nearly all actives have a fitted effect of over 50% in size. The procedure, abridged: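 Viability is measured in the same wells as the VDR-bla reporter assay: after 16 h compound treatment and 2 h substrate loading, CellTiter-Glo is added and luminescence read 30 min later.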
On the technique in general: qHTS replaces the single test concentration by a dilution series.

Test [2] is described as follows: qHTS assay to identify small molecule antagonists of the vitamin D receptor (VDR) signaling pathway - cell viability counter screen (AID 743225). Further: nearly all actives have a fitted effect of over 50% in size. Put shortly: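 Cells (VDR-UAS-bla HEK 293T) are plated, rested 4 h at 37C, dosed with compound and 3 nM final 1-alpha,25-dihydroxy vitamin D3, and incubated 16 h. Viability is taken from CellTiter-Glo luminescence in the reporter wells.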

The nature of test [3]: qHTS assay to identify small molecule agonists of the NFkB signaling pathway (AID 1159509; active means well fitted curve in the direction sought with a large enough effect in the signal ratio in the repeat runs, not every such curve was filed as active; the % refers to the signal ratio). The procedure, abridged:
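NFkB-bla ME-180 cells carry a beta-lactamase reporter under an NF-kB response element. They were plated overnight, then exposed to compounds for 5 h at 37 C. Read-out is LiveBLAzer FRET after 1.5 hr at room temperature (405 nm excitation; 460/530 nm emission).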

Test [4] can be described thus: qHTS assay to identify small molecule agonists of the endoplasmic reticulum stress response signaling pathway - cell viability counter screen (AID 1159517; calls by dose curve; further: nearly all actives have a fitted effect of over 50% in size). Put shortly:
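CellTiter-Glo was added to wells already read for beta-lactamase FRET, and luminescence was recorded 30 min later. Cells: ESRE-bla HeLa, 1,500 per well, compound exposure 5 hr at 37 C.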

A short description of test [5]: qHTS assay to identify small molecule antagonists of the retinoid-related orphan receptor gamma (ROR-gamma) signaling pathway - cell viability counter screen (AID 1159520). Further: nearly all actives have a fitted effect of over 50% in size. Put shortly: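 Tet-on ROR gamma CHO cells (1,000/well) were plated 4 hr, given compounds in DMSO for 2 hr at 37 C, then induced with 1 uM final doxycycline for 16 hr. Viability was read as ATP by CellTiter-Glo luminescence after 30 min.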

Test [6] concerns the target Nuclear receptor ROR-gamma (Homo sapiens) (UniProt P51449). Description: qHTS assay to identify small molecule antagonists of the retinoid-related orphan receptor gamma (ROR-gamma) signaling pathway (AID 1159521). Put shortly: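 RORγ antagonism is scored from reduced reporter luminescence in Tet-on CHO cells. Induction used 1 uM final doxycycline hyclate for 16 h at 37 C, following a 2 h compound exposure.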

A short description of test [7]: qHTS assay to identify small molecule agonists of the AP-1 signaling pathway - cell viability counter screen (AID 1159525; calls by dose curve; further: nearly all actives have a fitted effect of over 55% in size). Put shortly:
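ME-180 AP-1-bla, 2500 cells/well, Opti-MEM + 0.5% dialyzed FBS; overnight 37 °C; cpd 15-pt titration, 5 h 37 °C; CellTiter-Glo 30 min RT; luminescence read; normalised to TOAB and DMSO controls.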

The nature of test [8]: qHTS assay to identify small molecule agonists of the AP-1 signaling pathway (AID 1159526; calls by dose curve).
Test [9] has as its target Retinoic acid receptor RXR-alpha (Homo sapiens) (UniProt P19793). Description: qHTS assay to identify small molecule agonists of the RXR signaling pathway (AID 1159527; calls by dose curve; further: nearly all actives have a fitted effect of over 35% in size). Put shortly:
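qHTS of the Tox21 10K library in GeneBLAzer RXR-alpha HEK 293T cells carrying a beta-lactamase reporter […]; 16 hr treatment, 9-cis retinoic acid as agonist control, FRET read-out.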

A short description of test [10]: qHTS assay to identify small molecule agonists of the RXR signaling pathway - cell viability counter screen (AID 1159529). Further: nearly all actives have a fitted effect of over 50% in size. The procedure, abridged:
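Cell viability is measured by CellTiter-Glo luminescence, 30 min at room temperature, in wells already read for beta-lactamase. Engineered HEK 293T cells (RXR-alpha-UAS-bla) are dosed 16 hr at 37 C. Tetraoctyl ammonium bromide serves as positive control.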

Test [11] can be described thus: qHTS assay to identify small molecule antagonists of the retinoid acid receptor (RAR) signaling pathway - cell viability counter screen (AID 1159551). Further: nearly all actives have a fitted effect of over 35% in size. The procedure, abridged:
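Cytotoxicity counter screen in C3RL4 cells: 6 h compound exposure with 1 uM retinol (final), viability from cellular ATP by luminescence.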

Test [12] in a line: qHTS assay to identify small molecule antagonists of the retinoic acid receptor (RAR) signaling pathway (AID 1159552; further: nearly all actives have a fitted effect of over 50% in size). The procedure, abridged:
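Quantitative HTS in C3RL4 RARE-luciferase reporter cells. Compounds were added with 1 uM (final) retinol; luminescence was read after 6 hr.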

Test [13] is described as follows: qHTS assay to identify small molecule agonists of the retinoic acid receptor (RAR) signaling pathway (AID 1159553). The note with it: C3RL4 RARE luciferase reporter, agonist, 6 h; activation: at 73.3 µM (top of the series). Put shortly:
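Agonist activity was scored in C3RL4 cells bearing a retinoic acid response element luciferase construct. Cells were treated with compounds for 6 hr at 37 C, and luciferase signal was measured as luminescence.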

Test [14] can be described thus: qHTS assay to identify small molecule antagonists of the estrogen related receptor (ERR) signaling pathway from Tox21 library - cell viability counter screen (AID 1224834). Further: nearly all actives have a fitted effect of over 30% in size. The procedure, abridged:
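Cytotoxicity of test substances is gauged in the same ERR cells used for the antagonist screen, after 17.5 h of compound treatment at 37 C, by CellTiter-Fluor fluorescence measured after 30 min.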

Test [15] has as its target Luciferin 4-monooxygenase (Photinus pyralis) (UniProt P08659). Description: qHTS assay to identify small molecule inhibitors of firefly luciferase (AID 1224835). Further: nearly all actives have a fitted effect of over 25% in size. Further: potency means the concentration at half of the fitted maximal effect. Put shortly:
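Quantitative HTS format; KM concentrations of both substrates. Purified P. pyralis FLuc activity quantified from luminescence images.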

Test [16] is described as follows: qHTS assay to identify small molecule agonists of the constitutive androstane receptor (CAR) signaling pathway - cell viability counter screen (AID 1224836). Further: nearly all actives have a fitted effect of over 45% in size. The procedure, abridged:
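Counter screen multiplexed with the CAR reporter readout: HepG2 cells co-transfected with hCAR and the CYP2B6-2.2kb construct receive a 15-concentration compound series and 0.75 uM PK11195 (final), then CellTiter-Fluor fluorescence is read after 23 h.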

In test [17] the target is Nuclear receptor subfamily 1 group I member 3 (Homo sapiens) (UniProt Q14994). Description: qHTS assay to identify small molecule antagonists of the constitutive androstane receptor (CAR) signaling pathway (AID 1224838). Further: nearly all actives have a fitted effect of over 40% in size. The procedure, abridged: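 Compounds were titrated across 15 concentrations onto HepG2 cells double-stably expressing hCAR and a CYP2B6-2.2kb reporter, together with 50 nM CITCO (final). After 24 h at 37 C, luciferase activity was measured by luminescence.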
Sequence of Nuclear receptor subfamily 1 group I member 3 (Homo sapiens) (Q14994 whole entry, looked up): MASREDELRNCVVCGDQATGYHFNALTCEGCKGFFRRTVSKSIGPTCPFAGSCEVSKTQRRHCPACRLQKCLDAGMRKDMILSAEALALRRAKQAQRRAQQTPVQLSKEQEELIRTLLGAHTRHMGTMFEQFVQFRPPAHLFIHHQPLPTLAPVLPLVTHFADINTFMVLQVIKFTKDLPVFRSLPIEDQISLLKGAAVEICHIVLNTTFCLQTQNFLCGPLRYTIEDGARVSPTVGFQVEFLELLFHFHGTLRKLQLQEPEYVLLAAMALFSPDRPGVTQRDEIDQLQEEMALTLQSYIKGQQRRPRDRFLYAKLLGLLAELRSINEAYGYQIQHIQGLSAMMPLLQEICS

A short description of test [18]: qHTS assay to identify small molecule agonists of the NFkB signaling pathway - cell viability counter screen (AID 1159515; calls by dose curve; further: nearly all actives have a fitted effect of over 55% in size). Put shortly:
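Multiplexed viability readout: after the 5 hr compound exposure and 1.5 hr FRET substrate step, CellTiter-Glo reagent went into the same NFkB-bla ME-180 wells; ATP luminescence was measured after 30 min at room temperature.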

Test [19] can be described thus: qHTS assay to identify small molecule agonists of the endoplasmic reticulum stress response signaling pathway (AID 1159516; active means well fitted activation curve with a large enough effect in the signal ratio in the repeat runs, not every such curve was filed as active; the % refers to the signal ratio). The procedure, abridged: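 Tox21 10K library screened in quantitative HTS format on ESRE-bla HeLa cells, a beta-lactamase reporter under ER stress response element control; 5 hr treatment, FRET read.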
Test [20] in a line: qHTS assay to identify small molecule antagonists of the constitutive androstane receptor (CAR) signaling pathway - cell viability counter screen (AID 1224837). Further: nearly all actives have a fitted effect of over 45% in size. The procedure, abridged: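 Multiplexed cytotoxicity read-out for the CAR antagonist screen: double-stable HepG2-CYP2B6-hCAR cells co-treated with 50 nM CITCO (final) and compound over 15 concentrations, incubated 23 hr, then assessed by CellTiter-Fluor fluorescence.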

Sequence of Retinoic acid receptor RXR-alpha (Homo sapiens) (P19793 whole entry, looked up): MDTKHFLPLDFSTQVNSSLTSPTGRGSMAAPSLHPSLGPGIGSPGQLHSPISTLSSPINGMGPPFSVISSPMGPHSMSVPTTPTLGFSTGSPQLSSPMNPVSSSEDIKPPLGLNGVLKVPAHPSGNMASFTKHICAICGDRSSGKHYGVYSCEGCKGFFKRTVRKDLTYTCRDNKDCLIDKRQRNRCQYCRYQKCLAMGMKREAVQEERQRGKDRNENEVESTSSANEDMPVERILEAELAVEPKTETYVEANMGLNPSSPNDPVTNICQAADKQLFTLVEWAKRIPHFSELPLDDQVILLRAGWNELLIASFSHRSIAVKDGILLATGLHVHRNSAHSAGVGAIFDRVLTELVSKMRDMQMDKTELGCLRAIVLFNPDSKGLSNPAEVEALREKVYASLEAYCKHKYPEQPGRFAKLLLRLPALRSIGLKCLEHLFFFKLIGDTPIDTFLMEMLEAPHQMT
Sequence of Luciferin 4-monooxygenase (Photinus pyralis) (P08659 whole entry, looked up): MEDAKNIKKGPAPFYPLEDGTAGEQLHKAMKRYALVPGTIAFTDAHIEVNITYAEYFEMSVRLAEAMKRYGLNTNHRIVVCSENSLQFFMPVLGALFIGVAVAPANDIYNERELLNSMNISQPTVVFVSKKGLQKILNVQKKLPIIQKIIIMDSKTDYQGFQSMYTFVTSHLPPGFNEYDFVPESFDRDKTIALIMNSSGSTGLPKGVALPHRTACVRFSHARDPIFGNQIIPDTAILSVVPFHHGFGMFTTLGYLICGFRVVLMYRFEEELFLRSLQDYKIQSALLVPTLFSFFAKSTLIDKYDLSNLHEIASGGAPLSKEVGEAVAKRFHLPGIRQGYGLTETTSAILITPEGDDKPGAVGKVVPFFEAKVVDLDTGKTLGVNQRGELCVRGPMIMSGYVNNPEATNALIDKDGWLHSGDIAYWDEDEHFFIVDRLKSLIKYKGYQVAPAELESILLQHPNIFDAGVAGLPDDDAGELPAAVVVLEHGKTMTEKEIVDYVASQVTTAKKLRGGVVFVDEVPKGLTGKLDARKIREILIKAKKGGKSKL

On to `COc1ccc(OC)c(NC(=O)CC(C)=O)c1`, for which the molecule was classed as inactive in [1], in test [2], in test [3], in test [4], in test [5] and in [6]. Besides, the call in test [7], in [8], in [10], in [11] and in [16] was inactive. Also, the Potency result in test [9], in test [12], in test [13], in test [14], in test [15] and in test [17] was “inactive” throughout.

On to `CC(C)=CC(C)(C)C`, for which the outcome in test [1], in test [18], in [4], in test [5], in [6] and in test [7] was inactive. The molecule was classed as inactive in test [8], in [10], in test [11] and in test [16]. Also, the Potency entry in test [9], in test [12], in [13], in test [14] and in test [15] was “inactive” each time.

Regarding `C=CCOC(=O)c1ccc(C(=O)OCC=C)c(C(=O)OCC=C)c1`, the outcome in test [1], in test [2], in test [3], in test [19], in test [4] and in test [5] was inactive. The molecule was classed as inactive in test [6], in test [7], in [8], in test [10], in test [11] and in test [16]. The Potency result in test [9], in test [12], in test [13], in [14], in [20] and in [17] was “inactive” in each case.

For the molecule `CCNC(=O)NCCCOc1cccc(CN2CCCCC2)c1`, the result in test [1], in [2], in test [3], in test [19], in [4] and in test [5] was inactive. Further, the molecule was called inactive in [6], in test [7], in [8], in [10], in test [11] and in test [16]. Moreover, the Potency entry in test [9], in test [12], in [13], in test [14], in [15] and in test [20] was “inactive” throughout.

For `Cc1oc(=O)oc1CN1CCN(c2cc3c(cc2F)c(=O)c(C(=O)O)c2n3C(C)S2)CC1` (stereo unspecified), the molecule was classed as inactive in [1], in [2], in test [3], in test [19], in test [4] and in test [5]. In addition, the molecule was called inactive in test [6], in test [7], in test [8], in [10], in test [11] and in test [16]. The Potency result in [9], in test [12], in test [15] and in test [20] was “inactive” throughout.

As for `CC(=O)OCC(=O)[C@@]1(O)[C@H](OC(C)=O)C[C@H]2[C@@H]3CCC4=CC(=O)C=C[C@]4(C)[C@@]3(F)[C@@H](O)C[C@@]21C`, the outcome in [1], in test [2], in test [3], in test [19], in test [4] and in test [5] was inactive. Besides, the molecule was classed as inactive in test [6], in [7], in [8], in [10], in test [11] and in test [16]. The Potency entry in [9], in test [12], in [14], in test [15], in test [20] and in test [17] was “inactive” throughout.

Consider `CCCCC(=O)N(C)C`, for which the outcome in [1], in test [2], in test [3], in [19], in test [4] and in test [5] was inactive. For the same molecule, the call in test [6], in test [8], in test [10], in test [11] and in test [16] was inactive. Further, the Potency result in test [9], in test [12], in test [14], in [15] and in [20] was “inactive” throughout.

With `O=[Si]=O`, the molecule was classed as inactive in test [1], in [2], in test [3], in [19], in test [4] and in test [5]. The molecule was classed as inactive in test [6], in test [7], in test [8], in test [10], in test [11] and in [16]. For the same molecule, the Potency entry in test [9], in test [12], in test [13], in test [14], in test [15] and in test [20] was “inactive” throughout.

As to `CCCCCCCCCCCCOC(C)=O`, the call in test [1], in test [2], in test [3], in test [4], in [5] and in [6] was inactive. For the same molecule, the result in test [7], in [8], in [10], in test [11] and in [16] was inactive. Besides, the Potency result in test [9], in test [12], in test [14] and in test [20] was “inactive” throughout.

Take `C=C(C)[C@@H]1CC[C@@H](C)C[C@@H]1O`: the molecule was called inactive in test [1], in test [2], in test [18], in test [19], in test [4] and in test [5]. Moreover, the outcome in [6], in test [8], in test [10], in [11] and in test [16] was inactive. Moreover, the Potency result in [9], in test [14] and in test [20] was “inactive” each time.

As for `CC(C)COC(=O)COc1ccc(Cl)cc1Cl`, the molecule was classed as inactive in [1], in test [2], in test [3], in test [19], in test [4] and in test [5]. Further, the outcome in [6], in test [7], in test [8], in test [10], in test [11] and in [16] was inactive. In addition, the Potency result in [9], in [12] and in test [14] was “inactive” throughout. The Potency in test [15] is 11.2 µM (active).
